# Test results: PubChem BioAssay (EPA / NIEHS)
# The source made the active and inactive calls. Rule for the calls: active = hit-call score of the fitted dose curve at least 0.9, where 1 is the maximum; inactive = score below 0.9.
# Key:
# [1] = tested on: SRY-box transcription factor 17 (SOX17) Protein Expression, Deisenroth Lab, SOX17 (gene 64321); assay: CCTE_Deisenroth_DEVTOX-GLR_Endo_SOX17: CCTE's DevTox GLR-Endo Assay Evaluation of SRY-box transcription factor 17 (SOX17) Protein Expression, Deisenroth Lab (AID 2284413)
# In short: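 Endpoint: % change in SOX17+ fraction (SOX17+ cells / cell count) vs 0.2% DMSO solvent control. RUES2-GLR reporter cells, 48 h endoderm differentiation, two doses at 24 h intervals, high-content fluorescence imaging, 5 fields/well.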
# [2] = CCTE_Padilla_ZF_Score.Craniofacial: CCTE's 144 Hour Post-fertilization zebrafish Assay Score for Craniofacial Malformation, Padilla Lab (AID 2284405)
# Procedure: (§1) CCTE_Padilla_ZF_Phenotype_Score is a whole embryo, multiplexed assay using zebrafish ova exposed for 144 hours post fertilization on a 96-well plate.CCTE_Padilla_ZF_Score.Craniofacial is one of one assay component(s) measured or calculated from the CCTE_Padilla_ZF_Phenotype_Score assay. It is designed to make measurements of zebrafish development as detected with brightfield microscopy of developing zebrafish embryos.Data from the assay component CCTE_Padilla_ZF_Score.Craniofacial was analyzed into 1 assay endpoints. This assay endpoint, CCTE_Padilla_ZF_Score.Craniofacial, was analyzed in the positive analysis fitting direction relative to DMSO as the negative control and baseline of activity. Using a type of viability reporter, gain-of-signal activity can be used to understand changes in developmentals as they relate to the whole embryo. To generalize the intended target to other relatable targets, this assay endpoint is annotated to the zebrafish development intended target family, where the subfamily is craniofacial morphogenesis.
# (§2) Zebrafish husbandry: Wild type adult zebrafish (Danio rerio; undefined outbred stock obtained from Aquatic Research Organisms, Hampton, NH, 03842) were housed in an AAALAC-approved animal facility at 28C with a 14:10 h light: dark cycle (lights on at 08:30 h). […]
# [3] = CCTE_Padilla_ZF_Score.Edema: CCTE's 144 Hour Post-fertilization zebrafish Assay Score for Edema Malformation, Padilla Lab (AID 2284406)
# Procedure: as §1, with “plate.CCTE_Padilla_ZF_Score.Edema” for “plate.CCTE_Padilla_ZF_Score.Craniofacial”, “CCTE_Padilla_ZF_Score.Edema” for “CCTE_Padilla_ZF_Score.Craniofacial”, “CCTE_Padilla_ZF_Score.Edema,” for “CCTE_Padilla_ZF_Score.Craniofacial,”, “embryonic edema.” for “craniofacial morphogenesis.”
# as §2
# [4] = CCTE_Padilla_ZF_Score.Spine: CCTE's 144 Hour Post-fertilization zebrafish Assay Score for Spine Malformation, Padilla Lab (AID 2284407)
# In short: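 Wild-type zebrafish embryos, one per well in Hanks' solution, dosed at 6–8 hpf in sealed plates at 26C, 14:10 h light:dark; rinsed at 5 dpf. Two blinded assessors scored spinal defects by stereomicroscopy at 6 dpf; fitted versus DMSO.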
# [5] = CCTE_Padilla_ZF_Score.Swim_bladder: CCTE's 144 Hour Post-fertilization zebrafish Assay Score for Swim Bladder Malformation, Padilla Lab (AID 2284408)
# In short: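 Wild-type zebrafish embryos, one per well in 10% Hanks', dosed at 6–8 hpf, sealed, reared at 26C and rinsed at 5 dpf. Blinded assessors scored uninflated swim bladder by stereomicroscopy at 6 dpf, relative to DMSO.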
# [6] = CCTE_Padilla_ZF_Score.Position: CCTE's 144 Hour Post-fertilization zebrafish Assay Score for Position, Padilla Lab (AID 2284409)
# In short: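 Wild-type zebrafish embryos (with chorions) exposed singly from 6–8 hpf in sealed wells of Hanks' solution at 26C, rinsed at 5 dpf. At 6 dpf, blinded assessors scored abnormal water-column position by brightfield stereomicroscopy, relative to DMSO.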
# [7] = CCTE_Padilla_ZF_Score.Living: CCTE's 144 Hour Post-fertilization zebrafish Assay Score for Viability, Padilla Lab (AID 2284410);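 note: larval death at 6 dpf judged by absent heartbeat or coagulation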
# In short: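 Wild-type zebrafish embryos were exposed singly from 6–8 hpf in sealed wells of Hanks' solution at 26C, then rinsed at 5 dpf. At 6 dpf, blinded assessors scored mortality (no heartbeat or coagulation) by stereomicroscopy, fitted against DMSO.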
# [8] = CCTE_Padilla_ZF_Score.General: CCTE's 144 Hour Post-fertilization zebrafish Assay Score for General Malformation, Padilla Lab (AID 2284411)
# In short: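 Wild-type zebrafish embryos were plated singly at 6-8 hpf in 10% Hanks' and exposed in sealed wells at 26C until rinsed on 5 dpf. At 6 dpf two blinded assessors scored mortality, hatching and malformations by stereomicroscopy; gain-of-signal versus DMSO.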
# [9] = CCTE_Padilla_ZF_Score.Tail: CCTE's 144 Hour Post-fertilization zebrafish Assay Score for Tail Malformation, Padilla Lab (AID 2284414)
# In short: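 Wild-type zebrafish embryos, one per well in 200 uL 10% Hanks', dosed at 6-8 hpf, sealed, and kept at 26 C on a 14:10 h light cycle. Chemical was rinsed out at 5 dpf. Blinded brightfield scoring of tail defects followed at 6 dpf.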
# [10] = CCTE_Padilla_ZF_Score.Blood_pooling: CCTE's 144 Hour Post-fertilization zebrafish Assay Score for Blood Pooling, Padilla Lab (AID 2284415)
# In short: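 Wild-type outbred zebrafish embryos, one per well in 10% Hanks', exposed from 6–8 hpf in sealed plates at 26C on 14:10 h light:dark, rinsed at 5 dpf. Blinded stereomicroscope scoring of blood pooling at 6 dpf; gain-of-signal versus DMSO.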
smiles,measurement,setting,value
CC1(C)[C@@H]2CC[C@@]1(C)C(=O)C2,outcome,[1],inactive
C[N+](C)(C)CCCNS(=O)(=O)C(F)(F)C(F)(F)C(F)(F)C(F)(F)C(F)(F)C(F)(F)C(F)(F)C(F)(F)F,outcome,[2],inactive
same,outcome,[3],inactive
same,outcome,[4],inactive
same,outcome,[5],inactive
same,outcome,[6],inactive
same,AC50,[7],50.1 µM (active)
same,outcome,[8],inactive
same,outcome,[9],inactive
same,outcome,[10],inactive
CCCCCCC=O,outcome,[8],inactive
C=CC(=O)OCCCCCCOC(=O)C=C,outcome,[8],inactive
c1ccc2c(c1)[nH]c1ccccc12,outcome,[8],inactive
C=CC(=O)NC(C)(C)C,outcome,[8],inactive
O=C(O)C(F)(F)C(F)(F)C(F)(F)C(F)(F)C(=O)O,outcome,[2],inactive
same,outcome,[3],inactive
same,outcome,[4],inactive
same,outcome,[5],inactive
same,outcome,[6],inactive
same,outcome,[7],inactive
same,outcome,[8],inactive
same,outcome,[9],inactive
same,outcome,[10],inactive
COc1ccc(C(=O)c2ccccc2)c(O)c1,AC50,[8],7.03 µM (active)
CCCCCCCO,outcome,[8],inactive
CCCCCCOC(=O)CCCCC(=O)OCCCCCC,outcome,[8],inactive
C=CCCCCCCCCC=O,outcome,[8],inactive
c1ccc2sc(SSN3CCOCC3)nc2c1,outcome,[8],inactive
C=CC(=O)OCCCCCCCC(C)C,outcome,[8],inactive
